Source: PubChem BioAssay
TRPM1 prom inh: inhibitors of MITF-dependent TRPM1 promoter reporter, primary screen, cell-based, SK-MEL-5, single point, luciferase; inhibition, % at 12.5 µM; SK-MEL-5 TRPM1 promoter luciferase, 24 h; 330,000 tested, 0.83% active;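 active = mean inhibition across replicates of 60% or more, whatever share of single replicates reaches that level; inconclusive = some that reach 60%, reason not given; inactive = mean inhibition across replicates below 60%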
Shn3 3UTR inh: reduction of Shn3 3'UTR firefly luciferase signal, primary screen, Schnurri-3 inhibitor project, cell-based, Clone20 osteoblasts, set 2 | Clone20 osteoblast Shn3 3'UTR firefly luciferase, 24 h | inhibition, % at 12.5 µM | 360,000 tested, 0.52% active | AID 588674, 2011;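 active = mean inhibition of at least 75% with every replicate also reaching 75%; inconclusive = mean inhibition at least 75% but some replicate below; inactive = mean inhibition below 75%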;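 also: 0% = median of neutral control wells and 100% = pilot-screen positive control compound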
EBV LMP1 NFkB: EBV LMP1-driven NF-kappaB luciferase reporter inhibitors, primary screen, cell-based, luminescence, single point | LMP1-induced NF-kappaB luciferase reporter cells | inhibition, % at 12.5 µM | 350,000 tested, 0.69% active | AID 504558, 2011; in the data active = inhibition above about 41%; inconclusive = no clear call, values can overlap the other calls;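 also: 0% = neutral control wells and 100% = reference inhibitor control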
LGR2 antag: inhibitors of bursicon-induced LGR2 CRE-luciferase signal, primary screen, cell-based, HEK293, CRE-luciferase reporter, bursicon stimulation; bursicon-stimulated, 4 h; inhibition, % at 9.99 µM; 380,000 tested, 0.35% active; AID 720647, 2013;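 active = drop in luminescence signal, shown as inhibition above about 50% in the replicate tests, limit read from the data, passing the limit was not always enough; inconclusive = probably only some replicates passing the limit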;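 also: agonist challenge used bursicon conditioned medium at about half maximal strength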
PAX8 reporter: inhibitors of PAX8-driven TPO luciferase reporter, primary screen, RMG-I cells, single concentration; inhibition, % at 12.6 µM; 360,000 tested, 1.2% active; SteadyGlo, 24 h;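 active = mean replicate inhibition at least 60% with every replicate also reaching 60%; inconclusive = only one of the two criteria is met; inactive = mean below 60% and not all replicates reaching 60%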;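 also: luciferase light reporting Pax8 driven TPO promoter activity; plate controls were median of neutral control wells for no effect and mitoxantrone controls for full effect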
EWS-Fli block: EWS/Fli-driven NR0B1 reporter inhibitors, primary screen, A673 cells, NR0B1 luciferase, luminescence, MLPCN library; viability-normalised; inhibition, % at 12.6 µM; 350,000 tested, 0.67% active; AID 651661, 2012;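 active = mean inhibition of at least 50% after viability correction, with every replicate also passing that limit; inconclusive = mean reaches 50% but only one of two replicates passes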;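 also: firefly luciferase signal divided by Alamar Blue viability fluorescence both relative to DMSO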
Numbers without * were called inactive; ? = inconclusive; / = no result shown; ! = not active in a repeat. Compounds with a hit are over-represented: about 2.2% of the library has one in this group of screens.

SMILES	TRPM1 prom inh	Shn3 3UTR inh	EBV LMP1 NFkB	LGR2 antag	PAX8 reporter	EWS-Fli block
CCOC(=O)c1ccc(N2CC(O)=C(c3nc4ccccc4c(=O)[nH]3)C2=N)cc1	-4	-12	2	/	/	/
COc1ccc2c3c([nH]c2c1)[C@H](CO)N(C(=O)Nc1c(C)noc1C)CC31CCN(CC2CCCC2)CC1	/	/	/	24	-14	-7
N#CC(C#N)=C1C=CC=CN1/C(=C\c1ccco1)C(=O)c1ccc(Br)cc1	85*	90*	-21	23	102*	/
CC(C)CC#Cc1ccc2c(c1)O[C@H](CN(C)C(=O)Cc1cccnc1)[C@@H](C)CN([C@H](C)CO)S2(=O)=O	/	/	/	-12	-8	21
COc1cc2ccccc2cc1C(=O)N1CCN(C(C)=O)CC1	9	-13	3	20	8	8
COc1ccc2c3c(n(C)c2c1)[C@H](CO)N(C(C)=O)CC31CN(C(=O)NC(C)C)C1	/	/	/	6	/	4
C[C@H]1CCCCO[C@H](CN(C)C(=O)Nc2ccccc2)[C@@H](C)CN([C@@H](C)CO)C(=O)c2cc(NC(=O)Nc3ccc(F)cc3)ccc2O1	/	/	/	-6	-30	-10
Cc1ccc(S(=O)(=O)N2C[C@H]3n4c(=O)ccc(=O)n4C[C@H](OC(=O)NCC4CCCCC4)[C@@]3(O)C2)cc1	/	-14	4	25	73*	40
COCC(=O)N1[C@@H](CO)[C@H](c2ccccc2)C12CN(C(=O)NC1CCCC1)C2	/	/	/	6	/	/
O=C(CSCC(=O)Nc1nc(-c2ccc3c(c2)OCO3)cs1)Nc1nccs1	-11	11	85*	-7	-168	-56
COc1ccc(CN(C)C[C@@H]2OCCCC[C@H](C)Oc3ccc(NC(=O)Nc4cccc5ccccc45)cc3C(=O)N([C@@H](C)CO)C[C@@H]2C)cc1	/	/	/	6	7	65*
O=C(Cc1ccccc1)N/N=C/c1ccc([N+](=O)[O-])s1	68*	24	-3	/	/	/
O=C(C[C@H]1C[C@@H]2c3cc(NC(=O)Nc4ccc(C(F)(F)F)cc4)ccc3O[C@@H]2[C@@H](CO)O1)NCc1ccc2c(c1)OCO2	/	/	/	9	65*	29
CC(C)(C)c1ccc(C(=O)NCCOc2ccccc2F)cc1	26	24	6	67*	29	75*
COc1cc(CCC(=O)Nc2ncc(C)s2)cc(OC)c1OC	-3	13	-25	12	-1	0
COc1ccccc1NC1=Nc2cccc3cccc1c23	/	-2	/	-12	91*	-12
C[C@H](CO)N1C[C@H](C)[C@@H](CN(C)Cc2ccncc2)Oc2cc(C#CC(C)(C)O)ccc2S1(=O)=O	/	/	/	4	/	4
Cc1ccc(-n2nc(C(=O)NCc3ccc(C)o3)c3c4ccccc4n(C)c3c2=O)cc1	-6	-4	49*	/	37	/
O=C(C[C@H]1CC[C@@H](NS(=O)(=O)c2ccccc2)[C@H](CO)O1)N1CCC(Cc2ccccc2)CC1	/	/	/	4	15	1
CCOc1ccc(CN2C(=O)c3ccccc3C2=O)cc1C(=O)NC1CC(C)(C)NC(C)(C)C1	14	8	71*	-3	3	-6
CCC(=O)N1CCCCN2[C@H](CO)[C@H](c3ccc(C#Cc4ccccc4)cc3)[C@@H]2C1	/	/	/	-6	-11	-23
Cc1ccc(S(=O)(=O)Nc2ccc3c(c2)C(=O)N([C@@H](C)CO)C[C@@H](C)[C@@H](CN(C)S(=O)(=O)c2ccc(C)cc2)OCCCC[C@H](C)O3)cc1	/	/	/	-1	12	9
Cc1ccc(C(NC(=O)C(C)C)c2cc([N+](=O)[O-])c3cccnc3c2O)cc1 (configuration not stated)	39	54	14	34	11	/
COc1ccc(N=Nc2ccc(N)nc2N)cc1	-66	-58	-47	-80	-85	-82
Cn1cccc1CC(=O)NNC(=S)Nc1ccc(Cl)cc1	10	-22	-12	0	-17	-4
SMILES	TRPM1 prom inh	Shn3 3UTR inh	EBV LMP1 NFkB	LGR2 antag	PAX8 reporter	EWS-Fli block
CCCCCCCCCCOC(=O)Cn1c(COc2ccccc2OC)[n+](C)c2ccccc21	83*	89*	33	54*	70*	57*
CC1=NN(c2cccc(C(=O)O)c2)C(=O)/C1=C\C=C/c1ccccc1	/	60	/	?	2	46
N#Cc1cccc(-c2ccc(C3[C@@H]4CN(C(=O)c5ccccn5)C[C@H]3N4)cc2)c1 (some centres not stated)	/	/	/	?	64*!	-4
Cc1ccc(-c2ccc3c(c2)O[C@H](CN(C)Cc2ccncc2)[C@@H](C)CN([C@H](C)CO)S3(=O)=O)cc1	/	/	/	-6	/	72*
C[C@@H]1CCCCO[C@H](CN(C)Cc2ccncc2)[C@H](C)CN([C@@H](C)CO)C(=O)c2cc(NC(=O)NC3CCCCC3)ccc2O1	/	/	/	-1	83*	56*
CCC(/C=C1\Sc2ccc(OC)cc2N1CCO)=C\c1sc2ccc(OC)cc2[n+]1CCO	96*	15	46*	-18	16	3
COc1ccc([C@]2(C(C)C)ON(c3ccccc3C(F)(F)F)C2=O)cc1	23	-26	13	/	55	15
COc1ccccc1-c1cc(C(F)(F)F)nc(S(=O)(=O)CCCC(=O)Nc2cc(C)on2)n1	96*	97*	-8	/	/	/
Cc1ccc2nc3cc([N+](=O)[O-])cc([N+](=O)[O-])c3cc2c1	63*	61	-70	?	6	61*
CCOc1ccc(S(=O)(=O)NCc2ccncc2)cc1	9	90*	-2	/	/	/
Cc1noc(C)c1NC(=O)N(C)C[C@H]1OCCCC[C@H](C)Oc2ccc(NC(=O)Nc3cccc4ccccc34)cc2C(=O)N([C@H](C)CO)C[C@@H]1C	/	/	/	10	-14	-4
Cc1ccc(C(=O)N/C(=C\c2ccc(-c3ccc(Br)cc3)o2)C(=O)NCCCN(C)C)cc1	107*	6	2	?	95*	51*
O=S(=O)(c1cc(F)ccc1F)N1CCN(c2ncnc3ccccc23)CC1	32	88*	17	23	48	44
NC(=NCc1ccccc1)c1cccc([N+](=O)[O-])c1	7	10	3	-2	-4	18
C[C@@H]1CCCCO[C@H](CN(C)Cc2ccncc2)[C@H](C)CN([C@@H](C)CO)C(=O)c2cc(NC(=O)Nc3ccc(C(F)(F)F)cc3)ccc2O1	/	/	/	-5	92*	34
